# STK33 kin inh: STK33 kinase inhibitors, primary screen, biochemical, luminescence, ADP-Glo, MBP substrate; AID 2322, 2010; actives 0.44% (n = 27,000); inhibition, % at 12.5 µM; Serine/threonine-protein kinase 33 (Homo sapiens), Q9BYT3; in the data active = inhibition above about 20%; inconclusive = no clear call, values can overlap the other calls
# Target sequence (Q9BYT3 whole entry, looked up): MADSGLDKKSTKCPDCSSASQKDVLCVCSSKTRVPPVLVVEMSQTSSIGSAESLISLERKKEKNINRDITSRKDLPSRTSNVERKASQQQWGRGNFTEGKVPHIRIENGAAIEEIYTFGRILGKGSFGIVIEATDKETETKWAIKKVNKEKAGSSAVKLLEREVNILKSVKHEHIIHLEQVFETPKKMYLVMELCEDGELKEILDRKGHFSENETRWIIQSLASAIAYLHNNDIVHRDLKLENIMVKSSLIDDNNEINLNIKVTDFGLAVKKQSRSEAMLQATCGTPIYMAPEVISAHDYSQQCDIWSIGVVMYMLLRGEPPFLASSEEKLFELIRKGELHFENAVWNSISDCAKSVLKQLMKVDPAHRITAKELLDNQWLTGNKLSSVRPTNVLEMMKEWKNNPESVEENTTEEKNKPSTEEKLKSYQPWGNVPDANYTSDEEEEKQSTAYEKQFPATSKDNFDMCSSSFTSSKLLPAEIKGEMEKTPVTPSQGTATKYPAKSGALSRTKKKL
# PD-1 reversal: activators reversing PD-1 mediated T-cell inhibition, primary screen, luminescence, primary human CD4 T cells, PD-L1 beads; activation, % (test concentration not listed); AID 2316, 2010; CellTiter-Glo 96 h; 29,000 tested, under 10 active; call rule not given here;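 note: 0% = median vehicle wells and 100% = positive control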
# NOMO-1 viab: NOMO-1 AML cell viability reduction, primary screen, STK33 inhibitor project, CellTiter-Glo luminescence. actives 7.5% (n = 37,000). inhibition, % (test concentration not listed). NOMO-1 AML viability, 72 h. AID 2330, 2010; in the data active = inhibition above about 80%; inconclusive = no clear call, values can overlap the other calls
# Numbers without * were called inactive; ? = inconclusive; . = no result given. Only a selection was taken, and hits are over-represented in it overall.
SMILES,STK33 kin inh,PD-1 reversal,NOMO-1 viab
C[C@@H]1CN([C@H](C)CO)C(=O)CCCn2nncc2CO[C@@H]1CN(C)C(=O)Nc1ccccc1F,6.6,.,.
CNC[C@H]1Oc2ccc(NC(=O)Cc3cn(C)c4ccccc34)cc2C(=O)N([C@H](C)CO)C[C@H]1C,.,0.5,4.0
Cn1c(=O)c2c(nc(NCCN3CCOCC3)n2Cc2cccc(F)c2)n(C)c1=O,-0.1,-1.0,17.6
COC(=O)c1ccccc1NC(=O)Cn1c([N+](=O)[O-])cnc1C,-1.0,1.3,0.5
Cc1ccc(S(=O)(=O)Nc2ccc3c(c2)CC(=O)N([C@H](C)CO)C[C@@H](C)[C@@H](CN(C)Cc2ccc(C(=O)Nc4ccccc4N)cc2)O3)cc1,.,0.4,107.4*
COc1ccc(NC(=O)N(C)C[C@H]2Oc3ccc(NC(=O)NC4CCCCC4)cc3CC(=O)N([C@@H](C)CO)C[C@@H]2C)cc1,1.6,1.3,4.3
C[C@H]1CN([C@@H](C)CO)C(=O)c2cccc(NC(=O)Nc3ccc4c(c3)OCO4)c2O[C@H]1CN(C)Cc1ccccc1,.,2.1,65.1
COc1cc(NC(=O)CSc2ncnc3sc4c(c23)CCCC4)cc(OC)c1,-0.4,.,-14.0
C[C@@H]1CN([C@@H](C)CO)C(=O)Cc2cc(NC(=O)CCC(F)(F)F)ccc2O[C@@H]1CN(C)Cc1ccc(C(=O)Nc2ccccc2N)cc1,.,-0.2,91.1*
COc1ccc(CN(C)C[C@@H]2Oc3c(NC(=O)Nc4ccc(OC)cc4)cccc3C(=O)N([C@@H](C)CO)C[C@H]2C)cc1,.,-6.5,93.2*
C[C@@H]1CN([C@H](C)CO)C(=O)c2cc(NC(=O)Nc3ccc(C(F)(F)F)cc3)ccc2O[C@H]1CN(C)Cc1ccc(C(=O)Nc2ccccc2N)cc1,.,-0.5,53.9
C[C@@H]1CCCCO[C@H](CN(C)C(=O)Nc2ccc(C(F)(F)F)cc2)[C@@H](C)CN([C@H](C)CO)C(=O)c2cc(NC(=O)NC3CCCCC3)ccc2O1,2.1,-1.2,26.7
CC[C@]12CCCN3CCc4c(n(c5ccccc45)[C@@](O)(C(=O)OC)C1)[C@@H]32,-11.7,.,-1.5
C[C@H](CO)N1C[C@H](C)[C@H](CN(C)Cc2ccc(C(=O)Nc3ccccc3N)cc2)Oc2ccc(NS(=O)(=O)c3ccc(Cl)cc3)cc2CC1=O,.,-0.7,141.5*
Cc1noc(C)c1S(=O)(=O)N(C)C[C@H]1Oc2ccc(NS(=O)(=O)c3ccc(F)cc3)cc2C(=O)N([C@@H](C)CO)C[C@H]1C,.,-1.1,16.1
COc1ccc(C(Nc2ccccn2)c2cc(Cl)c3cccnc3c2O)cc1[N+](=O)[O-] (stereo not given),0.2,.,112.8*
Cc1cccc(-c2nnc(SCc3nc4ccccc4c(=O)[nH]3)n2-c2ccccc2)c1,-0.3,.,19.9
Cc1ccc(S(=O)(=O)Nc2ccc3c(c2)CC(=O)N([C@H](C)CO)C[C@@H](C)[C@@H](CN(C)Cc2ccc(C(F)(F)F)cc2)O3)cc1,-0.2,-1.9,114.5*
Cn1cnc([N+](=O)[O-])c1Sc1ncnc2nc[nH]c12,-1.5,2.3,119.1*
C[C@H](CO)N1C[C@H](C)[C@H](CN(C)CC2CCCCC2)Oc2c(NC(=O)CCCCCC(=O)Nc3ccccc3N)cccc2C1=O,.,0.8,63.4
C[C@@H]1CN([C@H](C)CO)C(=O)c2cccc(NS(=O)(=O)c3ccc(F)cc3)c2O[C@H]1CN(C)Cc1ccc(C(=O)Nc2ccccc2N)cc1,.,0.0,56.9
CC(C)(C)c1ccc(S(=O)(=O)CCSc2nc3ccccc3o2)cc1,-0.7,.,17.9
COCCNC(=O)c1ccccc1NC(=O)c1ccc([N+](=O)[O-])cc1,2.1,-1.3,3.2
O=C(CC1(O)C(=O)Nc2ccc(I)cc21)c1ccccn1 (stereo not given),-1.2,.,89.9*
COc1ccc(CN(C)C[C@H]2OCCCC[C@@H](C)Oc3ccc(NC(=O)NC4CCCCC4)cc3C(=O)N([C@H](C)CO)C[C@@H]2C)cc1,-0.6,-2.2,27.7
SMILES,STK33 kin inh,PD-1 reversal,NOMO-1 viab
C[C@H]1CN([C@@H](C)CO)C(=O)c2cccc(NC(=O)Nc3cccc4ccccc34)c2O[C@H]1CN(C)Cc1ccc(Oc2ccccc2)cc1,.,-3.4,93.2*
COc1ccc(NC(=O)c2ccccc2NC(=O)COc2ccc([N+](=O)[O-])cc2)cc1,1.3,4.5,-15.9
C[C@@H]1O[C@@H](OC2C(O[C@H]3[C@H](O[C@H]4CC[C@@]5(C)C(CC[C@]6(C)C5CC=C5C7CC(C)(C)C(O)C(O)[C@]7(C)CC[C@]56C)C4(C)C)O[C@H](C(=O)O)[C@@H](O)[C@@H]3O)OC(CO)C(O)C2O)[C@H](O)[C@H](O)[C@H]1OC1OCC(O)C(O)C1O (stereo not given in full),0.1,1.5,-4.7
COc1cccc(NC(=O)CSC2=C(C#N)C(c3cccc(Br)c3)CC(=O)N2)c1 (stereo not given),2.2,2.2,41.2
C[C@H](CO)N1C[C@H](C)[C@H](CN(C)Cc2ccc(Oc3ccccc3)cc2)Oc2c(NC(=O)Nc3ccc4c(c3)OCO4)cccc2C1=O,.,-3.2,116.3*
Cc1noc(C)c1NC(=O)N(C)C[C@@H]1Oc2ccc(NS(=O)(=O)c3ccc(F)cc3)cc2CC(=O)N([C@H](C)CO)C[C@@H]1C,0.8,1.7,21.9
C[C@@H]1CCCCO[C@@H](CN(C)Cc2ccc(C(F)(F)F)cc2)[C@@H](C)CN([C@H](C)CO)C(=O)c2cc(NC(=O)Nc3ccc(F)cc3)ccc2O1,2.1,.,42.1
C[C@H]1CN([C@@H](C)CO)C(=O)Cc2cc(NS(=O)(=O)c3cccs3)ccc2O[C@@H]1CN(C)Cc1ccc(-c2ccccc2)cc1,.,.,89.2*
O=C(Nc1c(Cl)cc(Cl)cc1C(=O)NCc1ccco1)c1cccc([N+](=O)[O-])c1,2.5,.,-5.8
C[C@@H]1CN([C@H](C)CO)C(=O)c2cc(NC(=O)Nc3ccc(C(F)(F)F)cc3)ccc2O[C@H]1CN(C)C(=O)NC1CCCCC1,.,-1.5,26.2
Cc1noc(C)c1NC(=O)N(C)C[C@H]1OCCCC[C@@H](C)Oc2ccc(N(C)C)cc2C(=O)N([C@H](C)CO)C[C@@H]1C,4.9,1.7,-1.5
CC(=O)OC/C=C(\C)CC/C=C(\C)C(C/C=C(\CC/C=C(\C)COC(C)=O)C(=O)O)OC(C)=O (stereo not given),-0.2,.,.
COc1ccc(S(=O)(=O)N(C)C[C@@H]2Oc3ccc(NC(=O)C4CC4)cc3C(=O)N([C@H](C)CO)C[C@H]2C)cc1,.,-2.1,10.6
C[C@@H]1CN([C@@H](C)CO)C(=O)Cc2cc(NC(=O)Nc3ccc(F)cc3)ccc2O[C@@H]1CN(C)S(=O)(=O)c1ccc(Cl)cc1,0.0,-1.6,19.4
C[C@@H]1CN([C@H](C)CO)C(=O)c2cc(NS(=O)(=O)c3cccs3)ccc2O[C@H]1CN(C)Cc1ccc2c(c1)OCO2,.,-0.5,5.6
Cc1cc(C)nc(SCC(O)COc2ccc(Cl)cc2)n1 (stereo not given),-4.2,.,-3.4
CC(O)(C(=O)Nc1ccc(S(=O)(=O)c2ccccc2)cc1)C(F)(F)F (stereo not given),-4.2,.,37.6
